Data as given in PubChem BioAssay (EPA / NIEHS).
“And” between values parts separate entries of the source, which are not always exact repeats. Equal values may be shown once. Inconclusive results are not listed. The source made the active and inactive calls. How the source made its calls: active means hit-call score of the fitted dose curve at least 0.9, where 1 is the maximum; inconclusive means response in the unintended direction; inactive means score below 0.9.

Biological target: frog Thyroid hormone Receptor alpha (TRa), thra-a (gene 397942) (UniProt P15204)
Assay: ATG_frTRa_XSP2: Attagene TRANS-FACTORIAL Multi-Species (XSP2) HepG2 Assay for frog Thyroid hormone Receptor alpha (TRa) (AID 2283839);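 on AC50: AC50 reflects induction of frog TRa-driven reporter mRNA above DMSO baseline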
Experimental: ATG_XSP2_multi-species_TRANS is a cell-based, multiplexed assay created by modifying the existing Attagene TRANS-FACTORIAL system to include a panel of nuclear receptors from some or all the following species: human (Homo sapiens), mouse (Mus musculus), frog (Xenopus laevis), zebrafish (Danio rerio), chicken (Gallus gallus), and turtle (Chrysemys picta). The ECOTOX-FACTORIAL format uses HepG2, a human liver cell line, with measurements taken at 24 hours after chemical dosing in a 24-well plate. Xsp2 included 3 nM 6-alpha-fluorotestosterone and 1.5 nM norgestrel to stimulate the androgen receptor.ATG_frTRa_XSP2 is one of 29 assay components measured or calculated from the ATG_XSP2_multi-species_TRANS assay. It is designed to make measurements of mRNA induction, a form of inducible reporter, as detected with fluorescence intensity signals by Reverse transcription polymerase chain reaction (RT-PCR) and Capillary electrophoresis technology.The assay endpoint ATG_frTRa_XSP2 was analyzed in the positive analysis fitting direction relative to DMSO as the negative control and baseline of activity. Using a type of inducible reporter, measures of mRNA for gain-of-signal activity can be used to understand the reporter gene at the transcription factor-level as they relate to the gene TR. Furthermore, this assay endpoint can be referred to as a primary readout, because this assay has produced multiple assay endpoints where this one serves a reporter gene function. To generalize the intended target to other relatable targets, this assay endpoint is annotated to the nuclear receptor intended target family, where the subfamily is non-steroidal.
Human liver HepG2 cells are transiently transfected with multiple reporter transcription units (MRTUs) in 6-well plates using FuGene 6 reagent (Roche; 3 ml FuGene/1 mg DNA). The MRTU constructs are regulated by a cis-regulating element (promoter). […] A major difference between the CIS and TRANS system is that in CIS activities of endogenous TFs are measured, whereas the TRANS assay evaluates changes in activities of exogenous, chimeric NR-Gal4 proteins. […] At the end of 24 hour incubation, total RNA was isolated using TriZol reagent (Invitrogen). The isolated RNA is then reverse-transcribed using oligo(dT) primer and Mo-MLV reverse transcriptase (Invitrogen) with DNAse I (Ambion) treatment for 30 min. The one-tenth of the produced cDNA was amplified by PCR using Taq DNA polymerase (Invitrogen) and two reporter sequence-specific primers. The PCR products were fluorescently labeled by primer extension with 6-arboxyfluorescein (6-FAM) 5'-labeled reporter sequence-specific primer (2 min at 95 C, 20 s at 68 C and 10 min at 72 C) and these products were digested with 5U of HpaI (New England Biolabs) for 2h at 37 C. The fragments were purified using Qiaquick PCR columns (Qiagen), analyzed on an ABI 3130xL genetic analyzer (Applied Biosystems) with peak positions identified by using a set of X-rhodamine (ROX)-labeled MapMarker1000 molecular weight standards (BioVentures). The raw capillary electrophoresis data was processed using Attagraph software (Attagene).

frog Thyroid hormone Receptor alpha (TRa), thra-a (gene 397942), sequence (P15204 whole entry, looked up): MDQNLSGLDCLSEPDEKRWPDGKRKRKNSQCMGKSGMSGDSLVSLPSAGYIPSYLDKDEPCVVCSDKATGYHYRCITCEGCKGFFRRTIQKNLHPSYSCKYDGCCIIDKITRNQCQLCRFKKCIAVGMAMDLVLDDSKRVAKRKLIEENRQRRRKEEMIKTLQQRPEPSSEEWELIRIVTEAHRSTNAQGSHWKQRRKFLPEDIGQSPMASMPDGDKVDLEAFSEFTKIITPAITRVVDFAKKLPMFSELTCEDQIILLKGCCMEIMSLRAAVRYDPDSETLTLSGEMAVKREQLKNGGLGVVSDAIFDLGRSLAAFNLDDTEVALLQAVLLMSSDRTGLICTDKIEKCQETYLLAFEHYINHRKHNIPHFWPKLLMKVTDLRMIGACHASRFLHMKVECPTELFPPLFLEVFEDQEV

Structure (SMILES)	AC50	outcome
N[C@@H](Cc1cc(I)c(Oc2ccc(O)c(I)c2)c(I)c1)C(=O)O	0.185 nM (active) and 197 nM (active)	–
CC(C)(c1ccc(O)cc1)c1ccc(O)cc1	–	inactive
CC1(C)C(C=C(Cl)Cl)C1C(=O)OCc1cccc(Oc2ccccc2)c1 (configuration not stated)	–	inactive
CCCCC(CC)CN1C(=O)C2C3C=CC(C3)C2C1=O (configuration not stated)	–	inactive
CC(=O)S[C@@H]1CC2=CC(=O)CC[C@]2(C)[C@H]2CC[C@@]3(C)[C@@H](CC[C@@]34CCC(=O)O4)[C@H]12	–	inactive
CCCCC(CC)COC(=O)c1ccccc1C(=O)O (configuration not stated)	–	inactive
CC(C)CCCCCCc1ccc(O)cc1	–	inactive
CN(C)C(=O)Nc1ccc(Cl)c(Cl)c1	–	inactive
C#C[C@]1(O)CC[C@H]2[C@@H]3CCC4=CC(=O)CC[C@@H]4[C@H]3CC[C@@]21CC	–	inactive
CCN(Cc1c(F)cccc1Cl)c1c([N+](=O)[O-])cc(C(F)(F)F)cc1[N+](=O)[O-]	–	inactive
Oc1ccc(C(c2ccc(O)cc2)C(Cl)(Cl)Cl)cc1	–	inactive
O=C(c1ccc(O)cc1O)c1ccc(O)cc1O	–	inactive
